Data as given in the supplement of paper PMC4466140.

molecular target: AgAbp1; test: SPOT peptide array binding signal intensity (averaged, normalized) (arbitrary units (background-subtracted, floor 0; scale differs between SH3 domains)); higher = stronger binding of the SH3 domain to the peptide
In short: (§1)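 Binding signal is given in arbitrary units that differ between domains and is the normalized, background-subtracted spot intensity averaged across replicates. Each GST-SH3 fusion from one of four yeast species was made in E. coli BL21(DE3), purified on glutathione Sepharose and incubated at 10 μg/ml overnight at 4°C on cellulose-bound synthetic 15-mer peptides in which cysteines were replaced by serines. Detection used anti-GST antibody, an HRP anti-mouse secondary and luminol, followed by imaging and Genespotter quantification.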

Row | Binder | SPOT peptide array binding signal intensity
1 | GAGERPRLVPRPINV | 13

molecular target: AgBbc1; test: as above
In short: as §1

Row | Binder | SPOT peptide array binding signal intensity
2 | GAGERPRLVPRPINV | 148

molecular target: AgBem1-D1; test: as above
In short: as §1

Row | Binder | SPOT peptide array binding signal intensity
3 | GAGERPRLVPRPINV | 23

molecular target: AgBzz1-D1; test: as above
In short: as §1

Row | Binder | SPOT peptide array binding signal intensity
4 | GAGERPRLVPRPINV | 27

molecular target: AgBzz1-D2; test: as above
In short: as §1

Row | Binder | SPOT peptide array binding signal intensity
5 | GAGERPRLVPRPINV | 33

molecular target: AgCyk3; test: as above
In short: as §1

Row | Binder | SPOT peptide array binding signal intensity
6 | GAGERPRLVPRPINV | 6

molecular target: AgFus1; test: as above
In short: as §1

Row | Binder | SPOT peptide array binding signal intensity
7 | GAGERPRLVPRPINV | 4.5

molecular target: AgHof1; test: as above
In short: as §1

Row | Binder | SPOT peptide array binding signal intensity
8 | GAGERPRLVPRPINV | 8.5

molecular target: AgHse1; test: as above
In short: as §1

Row | Binder | SPOT peptide array binding signal intensity
9 | GAGERPRLVPRPINV | ≤ 0

molecular target: AgLsb1; test: as above
In short: as §1

Row | Binder | SPOT peptide array binding signal intensity
10 | GAGERPRLVPRPINV | 9

molecular target: AgLsb4; test: as above
In short: as §1

Row | Binder | SPOT peptide array binding signal intensity
11 | GAGERPRLVPRPINV | 28

molecular target: AgMyo5; test: as above
In short: as §1

Row | Binder | SPOT peptide array binding signal intensity
12 | GAGERPRLVPRPINV | 0.5

molecular target: AgNbp2; test: as above
In short: as §1

Row | Binder | SPOT peptide array binding signal intensity
13 | GAGERPRLVPRPINV | ≤ 0

molecular target: AgRvs167; test: as above
In short: as §1

Row | Binder | SPOT peptide array binding signal intensity
14 | GAGERPRLVPRPINV | 2

molecular target: AgSho1; test: as above
In short: as §1

Row | Binder | SPOT peptide array binding signal intensity
15 | GAGERPRLVPRPINV | ≤ 0

molecular target: AgSla1-D1-D2; test: as above
In short: as §1

Row | Binder | SPOT peptide array binding signal intensity
16 | GAGERPRLVPRPINV | ≤ 0

molecular target: AgSla1-D3; test: as above
In short: as §1

Row | Binder | SPOT peptide array binding signal intensity
17 | GAGERPRLVPRPINV | 1

molecular target: CaAbp1-D1; test: as above
In short: as §1

Row | Binder | SPOT peptide array binding signal intensity
18 | GAGERPRLVPRPINV | 17

molecular target: CaAbp1-D2; test: as above
In short: as §1

Row | Binder | SPOT peptide array binding signal intensity
19 | GAGERPRLVPRPINV | 8

molecular target: CaBbc1; test: as above
In short: as §1

Row | Binder | SPOT peptide array binding signal intensity
20 | GAGERPRLVPRPINV | 314

molecular target: CaBem1-D1; test: as above
In short: as §1

Row | Binder | SPOT peptide array binding signal intensity
21 | GAGERPRLVPRPINV | 68.5

molecular target: CaBzz1-D1; test: as above
In short: as §1

Row | Binder | SPOT peptide array binding signal intensity
22 | GAGERPRLVPRPINV | 109

molecular target: CaBzz1-D2; test: as above
In short: as §1

Row | Binder | SPOT peptide array binding signal intensity
23 | GAGERPRLVPRPINV | 51.2

molecular target: CaCyk3; test: as above
In short: as §1

Row | Binder | SPOT peptide array binding signal intensity
24 | GAGERPRLVPRPINV | 285

molecular target: CaFus1; test: as above
In short: as §1

Row | Binder | SPOT peptide array binding signal intensity
25 | GAGERPRLVPRPINV | ≤ 0

molecular target: CaHof1; test: as above
In short: as §1

Row | Binder | SPOT peptide array binding signal intensity
26 | GAGERPRLVPRPINV | 0.5

molecular target: CaHse1; test: as above
In short: as §1

Row | Binder | SPOT peptide array binding signal intensity
27 | GAGERPRLVPRPINV | ≤ 0

molecular target: CaLsb1; test: as above
In short: as §1

Row | Binder | SPOT peptide array binding signal intensity
28 | GAGERPRLVPRPINV | 0.75

molecular target: CaLsb4; test: as above
In short: as §1

Row | Binder | SPOT peptide array binding signal intensity
29 | GAGERPRLVPRPINV | 102

molecular target: CaMyo5; test: as above
In short: as §1

Row | Binder | SPOT peptide array binding signal intensity
30 | GAGERPRLVPRPINV | 6.5

molecular target: CaNbp2; test: as above
In short: as §1

Row | Binder | SPOT peptide array binding signal intensity
31 | GAGERPRLVPRPINV | ≤ 0

molecular target: CaRvs167; test: as above
In short: as §1

Row | Binder | SPOT peptide array binding signal intensity
32 | GAGERPRLVPRPINV | 3.5

molecular target: CaRvs167-3; test: as above
In short: as §1

Row | Binder | SPOT peptide array binding signal intensity
33 | GAGERPRLVPRPINV | ≤ 0

molecular target: CaSho1; test: as above
In short: as §1

Row | Binder | SPOT peptide array binding signal intensity
34 | GAGERPRLVPRPINV | 21

molecular target: CaSla1-D1-D2; test: as above
In short: as §1

Row | Binder | SPOT peptide array binding signal intensity
35 | GAGERPRLVPRPINV | 15.5

molecular target: CaSla1-D3; test: as above
In short: as §1

Row | Binder | SPOT peptide array binding signal intensity
36 | GAGERPRLVPRPINV | 0.75

molecular target: ScAbp1; test: as above
In short: as §1

Row | Binder | SPOT peptide array binding signal intensity
37 | GAGERPRLVPRPINV | 10

molecular target: ScBbc1; test: as above
In short: as §1

Row | Binder | SPOT peptide array binding signal intensity
38 | GAGERPRLVPRPINV | 29.5

molecular target: ScBem1-D1; test: as above
In short: as §1

Row | Binder | SPOT peptide array binding signal intensity
39 | GAGERPRLVPRPINV | ≤ 0

molecular target: ScBzz1-D1; test: as above
In short: as §1

Row | Binder | SPOT peptide array binding signal intensity
40 | GAGERPRLVPRPINV | 13

molecular target: ScBzz1-D2; test: as above
In short: as §1

Row | Binder | SPOT peptide array binding signal intensity
41 | GAGERPRLVPRPINV | 44.5

molecular target: ScCyk3; test: as above
In short: as §1

Row | Binder | SPOT peptide array binding signal intensity
42 | GAGERPRLVPRPINV | 53

molecular target: ScFus1; test: as above
In short: as §1

Row | Binder | SPOT peptide array binding signal intensity
43 | GAGERPRLVPRPINV | ≤ 0

molecular target: ScHof1; test: as above
In short: as §1

Row | Binder | SPOT peptide array binding signal intensity
44 | GAGERPRLVPRPINV | 3.25

molecular target: ScHse1; test: as above
In short: as §1

Row | Binder | SPOT peptide array binding signal intensity
45 | GAGERPRLVPRPINV | 4.5

molecular target: ScLsb1; test: as above
In short: as §1

Row | Binder | SPOT peptide array binding signal intensity
46 | GAGERPRLVPRPINV | 98.2

molecular target: ScLsb2; test: as above
In short: as §1

Row | Binder | SPOT peptide array binding signal intensity
47 | GAGERPRLVPRPINV | 4.5

molecular target: ScLsb3; test: as above
In short: as §1

Row | Binder | SPOT peptide array binding signal intensity
48 | GAGERPRLVPRPINV | 531

molecular target: ScLsb4; test: as above
In short: as §1

Row | Binder | SPOT peptide array binding signal intensity
49 | GAGERPRLVPRPINV | 20

molecular target: ScMyo3; test: as above
In short: as §1

Row | Binder | SPOT peptide array binding signal intensity
50 | GAGERPRLVPRPINV | 47.5

molecular target: ScMyo5; test: as above
In short: as §1

Row | Binder | SPOT peptide array binding signal intensity
51 | GAGERPRLVPRPINV | 4

molecular target: ScNbp2; test: as above
In short: as §1

Row | Binder | SPOT peptide array binding signal intensity
52 | GAGERPRLVPRPINV | 8

molecular target: ScPex13; test: as above
In short: as §1

Row | Binder | SPOT peptide array binding signal intensity
53 | GAGERPRLVPRPINV | 1

molecular target: ScRvs167; test: as above
In short: as §1

Row | Binder | SPOT peptide array binding signal intensity
54 | GAGERPRLVPRPINV | 91.3

molecular target: ScSho1; test: as above
In short: as §1

Row | Binder | SPOT peptide array binding signal intensity
55 | GAGERPRLVPRPINV | 13.5

molecular target: ScSla1-D1-D2; test: as above
In short: as §1

Row | Binder | SPOT peptide array binding signal intensity
56 | GAGERPRLVPRPINV | 25.5

molecular target: ScSla1-D3; test: as above
In short: as §1

Row | Binder | SPOT peptide array binding signal intensity
57 | GAGERPRLVPRPINV | 20

molecular target: SpAbp1-D1; test: as above
In short: as §1

Row | Binder | SPOT peptide array binding signal intensity
58 | GAGERPRLVPRPINV | 11

molecular target: SpBbc1; test: as above
In short: as §1

Row | Binder | SPOT peptide array binding signal intensity
59 | GAGERPRLVPRPINV | 22.8

molecular target: SpBzz1-D1; test: as above
In short: as §1

Row | Binder | SPOT peptide array binding signal intensity
60 | GAGERPRLVPRPINV | 384

molecular target: SpBzz1-D2; test: as above
In short: as §1

Row | Binder | SPOT peptide array binding signal intensity
61 | GAGERPRLVPRPINV | 0.75

molecular target: SpCyk3; test: as above
In short: as §1

Row | Binder | SPOT peptide array binding signal intensity
62 | GAGERPRLVPRPINV | 8

molecular target: SpHof1; test: as above
In short: as §1

Row | Binder | SPOT peptide array binding signal intensity
63 | GAGERPRLVPRPINV | 5.5

molecular target: SpHof1-2; test: as above
In short: as §1

Row | Binder | SPOT peptide array binding signal intensity
64 | GAGERPRLVPRPINV | 6

molecular target: SpHof1-3; test: as above
In short: as §1

Row | Binder | SPOT peptide array binding signal intensity
65 | GAGERPRLVPRPINV | 5.75

molecular target: SpHse1; test: as above
In short: as §1

Row | Binder | SPOT peptide array binding signal intensity
66 | GAGERPRLVPRPINV | ≤ 0

molecular target: SpLsb1; test: as above
In short: as §1

Row | Binder | SPOT peptide array binding signal intensity
67 | GAGERPRLVPRPINV | 410

molecular target: SpLsb4; test: as above
In short: as §1

Row | Binder | SPOT peptide array binding signal intensity
68 | GAGERPRLVPRPINV | 740

molecular target: SpMyo1; test: as above
In short: as §1

Row | Binder | SPOT peptide array binding signal intensity
69 | GAGERPRLVPRPINV | 4.75

molecular target: SpNbp2; test: as above
In short: as §1

Row | Binder | SPOT peptide array binding signal intensity
70 | GAGERPRLVPRPINV | ≤ 0

molecular target: SpPex13; test: as above
In short: as §1

Row | Binder | SPOT peptide array binding signal intensity
71 | GAGERPRLVPRPINV | ≤ 0

molecular target: SpRvs167; test: as above
In short: as §1

Row | Binder | SPOT peptide array binding signal intensity
72 | GAGERPRLVPRPINV | 6.67

molecular target: SpSla1-D1-D2; test: as above
In short: as §1

Row | Binder | SPOT peptide array binding signal intensity
73 | GAGERPRLVPRPINV | 4

molecular target: SpSla1-D3; test: as above
In short: as §1

Row | Binder | SPOT peptide array binding signal intensity
74 | GAGERPRLVPRPINV | 1
